This is a sample that favours compounds with a hit; in the whole collection about 2.2% have one here.
PGC1a acetyl inh – modulators of PGC1a acetylation; U2OS PGC1a acetylation, AlphaScreen anti-acetyl-lysine; with virally co-expressed GCN5 acetyltransferase; inhibition, % at 15.6 µM; hit rate 0.17% among 350,000; AID 651687;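 active = every replicate shows inhibition of at least 40%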
LGR2 antag – Drosophila LGR2 receptor signaling inhibition. hit rate 0.35% among 380,000. HEK293 LGR2, CRE-luciferase, bursicon-stimulated, 4 h. inhibition, % at 9.99 µM;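 active = drop in luminescence signal, shown as inhibition above about 50% in the replicate tests, limit read from the data, passing the limit was not always enough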;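 note: agonist challenge used bursicon conditioned medium at about half maximal strength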
EWS-Fli inh – inhibitors of EWS/Fli oncoprotein transcriptional activity; AID 651661; A673 NR0B1-luciferase reporter, viability-normalised; inhibition, % at 12.6 µM; hit rate 0.67% among 350,000;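 active = mean inhibition of at least 50% after viability correction, with every replicate also passing that limit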;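 note: firefly luciferase signal divided by Alamar Blue viability fluorescence both relative to DMSO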
LMP1 NFkB inh – reduces LMP1-driven NF-kappaB luciferase signal; LMP1-induced NF-kappaB luciferase reporter cells, luminescence; inhibition, % at 12.5 µM; hit rate 0.69% among 350,000; in the data active = inhibition above about 41%
MITF TRPM1 inh – MITF TRPM1 promoter inhibition in SK-MEL-5 cells. hit rate 0.83% among 330,000. inhibition, % at 12.5 µM. SK-MEL-5 TRPM1 promoter luciferase, 24 h;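 active = mean inhibition across replicates of 60% or more, whatever share of single replicates reaches that level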
PAX8 reporter – lowers PAX8-driven luciferase in RMG-I cells; RMG-I TPO-luciferase reporter, SteadyGlo, 24 h; inhibition, % at 12.6 µM; hit rate 1.2% among 360,000;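 active = mean replicate inhibition at least 60% with every replicate also reaching 60%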;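 note: luciferase light reporting Pax8 driven TPO promoter activity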
Hits are given with their value; n = inactive; u = inconclusive; x = no result given.

SMILES	PGC1a acetyl inh	LGR2 antag	EWS-Fli inh	LMP1 NFkB inh	MITF TRPM1 inh	PAX8 reporter
O=C(CSc1ncccc1-c1nc2ccccc2[nH]1)N1CCc2ccccc21	x	n	n	n	n	90
C=CCn1cccc(/C=C/C(=O)c2ccc(C(C)(C)C)cc2)c1=S	53	n	x	n	n	n
CC1(C)CC(=O)C2=C(C1)Nc1ccccc1NC2c1cc(Cl)ccc1O (centres undefined)	n	n	n	85	n	n
O=C(CSc1ccc(-c2ccco2)nn1)NCc1ccc(Cl)cc1	n	n	n	n	n	n
Cc1noc(C)c1NC(=O)Nc1ccc2c(c1)C(=O)N([C@@H](C)CO)C[C@H](C)[C@H](CN(C)C(=O)Nc1cccc3ccccc13)O2	n	n	n	x	x	x
O=C1C(C=Nc2ccccc2O)=C(O)c2ccccc21	n	65	n	n	n	x
CC(C)NC(=O)N(C)C[C@@H]1OCCCC[C@@H](C)Oc2ccc(NC(=O)C3CCCCC3)cc2C(=O)N([C@@H](C)CO)C[C@H]1C	n	n	x	x	x	n
C[C@@H]1CN([C@H](C)CO)C(=O)c2cc(NC(=O)CCC(F)(F)F)ccc2O[C@@H](C)CCCCO[C@@H]1CN(C)Cc1ccc(C(F)(F)F)cc1	n	n	n	x	x	82.6
C[C@@H]1CCCCO[C@H](CN(C)Cc2ccccc2)[C@@H](C)CN([C@H](C)CO)C(=O)c2cc(NC(=O)CCCCCC(=O)Nc3ccccc3N)ccc2O1	n	n	n	x	x	n
COCCNC(=S)N(CCc1c(C)[nH]c2ccc(OC)cc12)Cc1cccnc1	n	n	n	42	n	n
COc1ccc2c3c([nH]c2c1)[C@@H](CO)N(C(=O)Nc1ccccc1F)CC31CN(C(C)=O)C1	n	n	n	x	x	x
C[C@@H]1CN([C@@H](C)CO)C(=O)Cc2cc(NS(=O)(=O)c3cccs3)ccc2O[C@H]1CN(C)Cc1ccc(C(F)(F)F)cc1	n	n	n	x	x	91.4
O=C(N1CCOCC1)N1CCN(S(=O)(=O)c2ccc(Cl)cc2)C1	x	n	n	44.1	n	n
O=C(CCl)N(c1ccc(Cl)cc1)c1c[nH]c2ccccc12	n	n	x	u	83.9	x
COc1ccccc1-c1noc(-c2ccncc2)n1	n	n	x	n	n	x
O=S(=O)(Nc1ccc(F)cc1)N1CCCCCC1	n	x	x	n	n	x
CC(=O)Nc1ccc(NC(=O)C(c2ccccc2)c2ccccc2)cc1	n	n	n	54	n	n
Oc1cccc(-c2nc3ccccc3s2)c1	n	x	x	n	n	x
O=C(Nc1cccc(F)c1)N1CC(=O)N2[C@@H](CO)[C@@H](c3ccc(C#CC4CC4)cc3)[C@@H]2C1	n	n	n	x	x	x
Cc1ccc(Sc2cnc3ccccc3n2)cc1	x	x	x	56.0	n	x
O=C(O)Cc1c[nH]c2ccccc12	n	n	n	n	x	x
CNC[C@H]1OCCCC[C@H](C)Oc2ccc(NC(=O)Nc3ccc4c(c3)OCO4)cc2C(=O)N([C@H](C)CO)C[C@H]1C	n	n	n	x	x	n
Cc1ccc2oc(C(=O)Nc3ccc(S(=O)(=O)Nc4onc(C)c4C)cc3)c(C)c2c1	x	n	n	66	n	n
c1ccc2c(NCC3CCCO3)nc(N3CCCCC3)nc2c1 (centres undefined)	n	n	n	n	n	63
CC(=O)N(C)/C=C1\Sc2ccccc2C1=O	n	n	x	n	n	x
SMILES	PGC1a acetyl inh	LGR2 antag	EWS-Fli inh	LMP1 NFkB inh	MITF TRPM1 inh	PAX8 reporter
O=C(NCC[C@@H]1CC[C@@H](NC(=O)c2ccc3c(c2)OCO3)[C@@H](CO)O1)Nc1cc(F)ccc1F	n	n	n	x	x	n
COc1ccc(/C=N/NC(=O)c2[nH]c3ccc(Br)cc3c2-c2ccccc2)cc1	x	n	x	n	68	102
CNC(=O)c1ccc(S(=O)(=O)c2ccc(Cl)cc2)c(NC(C)=O)c1	x	n	n	n	n	n
CO[C@H]1CN(C)C(=O)c2ccc(NS(=O)(=O)c3ccc(Cl)cc3)cc2OC[C@@H](C)N(C)C[C@H]1C	n	n	n	x	x	n
COc1ccc(-c2csc3ncnc(Cl)c23)cc1	n	n	n	n	n	n
COc1ccc(C(=O)Cn2c(=N)n(C)c3ccccc32)cc1	n	x	n	n	n	n
CN(C)c1ccc(N=Nc2ccc3ncccc3c2)cc1	n	62.4	n	n	n	n

Assay outcomes deposited in PubChem BioAssay by Broad Institute.
